In the library only some 2.3% were active in any assay of this set; here they are far more common.
GLD-1 RNA inh: GLD-1-TGE RNA interaction inhibition (C. elegans); hit rate 0.44% among 320,000; inhibition, % at 5.96 µM; purified GLD-1 + fluorescein TGE RNA, fluorescence polarization;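 active means percent inhibition above a per-plate cutoff, the plate mean of test compounds plus 3 SD, cut at about 30% in these data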;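 further: 0% = DMSO wells with GLD-1 and probe and 100% = wells lacking GLD-1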
Target sequence (Q17339 whole entry, looked up): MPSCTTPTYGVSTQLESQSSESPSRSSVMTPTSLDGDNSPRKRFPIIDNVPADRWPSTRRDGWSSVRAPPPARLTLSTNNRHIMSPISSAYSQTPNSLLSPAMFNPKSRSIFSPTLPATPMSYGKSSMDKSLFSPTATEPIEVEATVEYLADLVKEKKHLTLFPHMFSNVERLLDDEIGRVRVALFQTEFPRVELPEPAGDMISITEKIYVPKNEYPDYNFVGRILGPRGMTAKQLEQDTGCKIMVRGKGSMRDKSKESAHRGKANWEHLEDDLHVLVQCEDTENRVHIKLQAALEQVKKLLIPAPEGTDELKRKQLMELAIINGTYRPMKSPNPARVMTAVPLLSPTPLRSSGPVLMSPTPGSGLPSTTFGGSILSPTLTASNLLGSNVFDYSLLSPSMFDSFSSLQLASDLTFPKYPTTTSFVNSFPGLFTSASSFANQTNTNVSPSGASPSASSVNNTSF
MCL1 BIM primary: inhibitors of human MCL1 binding to BIM-BH3 peptide; hit rate 0.68% among 320,000; inhibition, % at 10.9 µM; GST-MCL1 / FITC-Bim-BH3 fluorescence polarization; Q07820;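 active means inhibition above the mean inhibition of all tested compounds plus 3 SD, set per campaign, cut at about 40% in these data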;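 further: 0% = DMSO wells and 100% = unlabeled Bim-BH3 peptide control; higher means more loss of mP so more displacement of Bim peptide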
BCLXL inh: blocks human Bcl-xL binding to Bim BH3 peptide. AID 2129. hit rate 0.7% among 320,000. Q07817. GST-Bcl-xL / FITC-Bim BH3 peptide fluorescence polarization. inhibition, % at 10.9 µM;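 active means inhibition above the mean of all tested compounds plus 3 SD, cutoff set per campaign, cut at about 30% in these data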;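 further: 0% = DMSO wells and 100% = unlabeled Bim-BH3 peptide competitor; inhibitors lower millipolarization by displacing the labeled peptide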
Target sequence (Q07817 whole entry, looked up): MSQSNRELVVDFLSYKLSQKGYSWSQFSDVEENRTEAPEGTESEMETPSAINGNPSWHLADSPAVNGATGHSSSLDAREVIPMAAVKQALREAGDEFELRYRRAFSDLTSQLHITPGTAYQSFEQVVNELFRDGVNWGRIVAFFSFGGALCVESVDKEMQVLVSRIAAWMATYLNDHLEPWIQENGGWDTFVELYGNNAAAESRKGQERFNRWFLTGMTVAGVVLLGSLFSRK
Mcl1-Noxa inh: disrupts binding of human Mcl-1 to Noxa peptide; TR-FRET Mcl-1/Noxa peptide binding, 2 h; hit rate 1.5% among 220,000; AID 1022; Q07820; inhibition, % at 21.7 µM;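 active means compounds that cut the protein-peptide binding signal by more than 50% relative to plate controls in a single-dose test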;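 further: His-tagged Mcl-1 with rhodamine Noxa BH3 peptide and terbium anti-His antibody; 0% = Mcl-1 plus Noxa peptide wells and 100% = peptide-only wells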
Mcl1-Bid inh: disrupts binding of human Mcl-1 to Bid peptide | inhibition, % at 21.7 µM | TR-FRET Mcl-1/Bid-Dy647 peptide binding, 1536-well | hit rate 0.97% among 220,000 | AID 1021;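 active means compounds that cut the binding signal by more than half at the single screening dose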;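 further: His-tagged Mcl-1 with europium anti-His antibody binding Bid BH3 peptide; 0% = Mcl-1 plus peptide wells and 100% = peptide-only wells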
Bim-Mcl-1: inhibitors of Bim-Mcl-1 interaction, human; Q07820; Bead-based flow cytometry, Bim peptide-Mcl-1 binding; inhibition, % at 10 µM; hit rate 0.1% among 190,000; in the data active means inhibition above about 40%;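 further: 0% = no compound tracer wells and 100% = peptide blocker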
* marks the source's active call; other numbers are inactive results; nt = no result shown; ! = not active in a repeat.

SMILES	GLD-1 RNA inh	MCL1 BIM primary	BCLXL inh	Mcl1-Noxa inh	Mcl1-Bid inh	Bim-Mcl-1
CCOC(=O)/C(C#N)=C1/C(=O)N(Cc2ccccc2)c2ccccc21	nt	nt	nt	16.4	-13.8	-3.0
O=C(O)c1cccc(NC(=S)N/N=C/c2cccc(O)c2)c1	4.7	21.0	7.5	16.5	-35.8	0.0
O=S(=O)([N-]c1nc2ccccc2nc1-[n+]1ccccc1)c1ccccc1	0.4	-3.1	0.3	-8.1	-13.6	-2.0
CC1CCCC(NC(=O)COC(=O)c2ccc3ncsc3c2)C1C (centres undefined)	0.6	5.9	3.6	nt	nt	nt
CCC[n+]1c2ccccc2cc2ccccc21	28.6	19.7	36.5*	nt	nt	nt
COc1cccc(CN2CCN(Cc3cc(OC)c(OC)cc3OC)CC2)c1	-0.4	5.0	6.4	nt	nt	nt
Cn1c(CNc2nc(-c3ccccc3)cs2)nnc1SCC(=O)N1CCc2ccccc21	6.1	3.5	-1.6	4.6	-18.1	51.0*
Cc1ccc(S(=O)(=O)N2CCOC2CNC(=O)C(=O)NCCN2CCOCC2)cc1 (centres undefined)	0.1	1.9	0.1	nt	nt	nt
COc1cc2[nH]c(=S)nc(NC3CCCCCC3)c2cc1OC	-12.0	22.9	18.2	7.1	-21.3	13.0
COC(=O)CSc1nc(N)c(C#N)c(-c2ccc(O)cc2)c1C#N	5.0	4.2	2.5	39.0	57.2*	nt
COc1ccc(C(=O)Nc2cccc(/C=C(\CCC(=O)O)c3nc4ccccc4s3)c2)cc1	1.1	-3.1	3.8	85.2*	-61.0	nt
Cc1nc2nc[nH]n2c(=O)c1NS(=O)(=O)c1ccc(F)cc1	2.1	2.4	8.0	25.3	0.7	0.0
CCn1cc(C(=O)NC(C)CCc2ccccc2)c(=O)c2cc(S(=O)(=O)N(C)C)ccc21 (centres undefined)	3.3	-3.0	0.2	nt	nt	nt
CCN(CC)S(=O)(=O)c1ccc(C)c(NC(=O)CN2CCN(C)CC2)c1	-2.6	-4.3	6.0	32.7	65.1*	nt
Cc1cc(C(=O)N/N=C2\CCCC(=O)C2)c2ccccc2n1	73.9*	19.4	26.2	11.5	-11.1	-2.0
O=S(=O)(Nc1ccc2c(c1)OCCO2)c1cccc2nsnc12	-2.0	0.2	0.6	26.3	61.0*	-1.0
Cc1ccccc1C1C(C#N)=C2NC(=O)c3c(sc4c3CCCCC4)N2C2=C1C(=O)CC(C)(C)C2 (centres undefined)	101.1*	33.7	29.7	-110.9	-129.9	1.0
COc1cc(/C=N/NC(=O)c2ccc(COc3cc(C)ccc3C(C)C)cc2)cc(OC)c1O	0.8	7.4	-0.8	51.1*	-42.8	-5.0
COc1cc(C#CC#CCN2CCCCC2)ccc1O	-5.4	10.3	0.0	50.9*	8.3	-1.0
CCC(C)(C)n1nnnc1C(c1cccc(C#N)c1)N1CCN(c2cccc(C)c2C)CC1 (centres undefined)	-0.8	-4.1	-3.6	70.4*	-10.5	-3.0
Cc1cc2oc3ccc(NCCCn4ccnc4)cc3c(=O)c2cc1C	-75.9	-108.4	-32.3	nt	nt	nt
O=C(NN1C(=O)/C(=C/C=C/c2ccco2)SC1=S)c1ccccc1O	-11.7	38.1	14.0	100.6*	60.1*	nt
Cc1ccc(/C=N/NC(=O)CSc2nc3ccccc3[nH]2)o1	-2.8	-4.0	-0.3	nt	nt	nt
Cc1cc(/C=C2\C(=N)N3N=C(c4ccco4)SC3=NC2=O)c(C)n1Cc1ccccc1	-4.1	2.1	-2.3	63.0*	-54.3	nt
CCCCC1=CC2=CC(=O)C(C)(OC(=O)CC)C(=O)C2=CN1CCN1CCOCC1 (centres undefined)	21.2	37.1	31.4*	-3.8	-113.4	nt
SMILES	GLD-1 RNA inh	MCL1 BIM primary	BCLXL inh	Mcl1-Noxa inh	Mcl1-Bid inh	Bim-Mcl-1
Cc1ccc(-n2c(-c3ccccc3)c[n+]3c2CCC3)cc1	0.3	2.7	3.5	51.2*	-10.8	-1.0
Cc1ccc(Cl)c(OCCCN(C)Cc2ccccc2)c1	1.8	0.7	4.2	18.2	77.4*	nt
c1ccc(-c2ccc(-c3cnc4n3CCCCC4)cc2)cc1	10.1	-2.8	1.7	9.2	-29.3	1.0
COc1ccc(O)c(C(=O)C2c3ccccc3C(=O)N2c2ccc(C)cc2)c1 (centres undefined)	16.6	36.8	31.1*	31.0	-15.8	nt
O=C1Nc2ccc(F)cc2C12OCCO2	-3.3	-2.0	-0.2	nt	nt	nt
O=C(COC(=O)COc1ccc(Cl)cc1Br)NCCC1=CCCCC1	3.9	-3.0	2.4	nt	nt	nt
NS(=O)(=O)c1ccc(NC(=O)COC(=O)COc2ccccc2)cc1	-9.2	-5.8	-3.2	3.4	-28.3	-1.0
CC1(C)Cc2cccc(OCC(=O)OCC(=O)Nc3cccc(S(N)(=O)=O)c3)c2O1	6.6	1.9	-10.8	-0.7	92.6*	nt
Cc1ccc(NC(=O)C(C)OC(=O)COc2cccc(C(F)(F)F)c2)cc1 (centres undefined)	4.7	-13.8	-4.8	nt	nt	nt
O=C(COC(=O)/C=C/c1cccc(Cl)c1Cl)Nc1ccc2[nH]c(=O)[nH]c2c1	0.5	-7.4	-4.8	nt	nt	nt
CCCN(C(=O)COC(=O)c1nc2nc(C)cc(C)n2n1)C1CCS(=O)(=O)C1 (centres undefined)	1.4	1.8	-2.0	nt	nt	nt
CN(C)N1C(N)=C(C#N)C(c2ccsc2)C2=C1CC(C)(C)CC2=O (centres undefined)	3.8	3.8	7.6	-19.4	-24.5	-3.0
COc1ccc(NC(=O)COc2ccccc2C)cc1S(=O)(=O)N1CCCCC1	2.0	-1.7	2.0	nt	nt	nt
CCC(C)NC(=O)CSc1nc2cc3c(cc2c(=O)n1Cc1ccco1)OCO3 (centres undefined)	nt	nt	nt	-27.0	53.5*	1.0
CCOc1ccc(Cl)cc1S(=O)(=O)N1CCC(C(=O)NC2CC2)CC1	3.7	2.5	-1.9	nt	nt	nt
N#C/C(=C\c1ccc(O)c(O)c1)C(=O)Nc1ccccc1	-14.7	17.3	-2.1	nt	nt	nt
O=C(CCCOc1ccccc1)N1CCN(c2ccccc2)CC1	1.6	-4.3	1.2	-13.2	59.3*	2.0
Cc1ccc(C)n1-c1sccc1C(=O)O	nt	nt	nt	95.0*	92.6*	-4.0
COC(=O)c1ccc(CNC(=O)c2c3c(nc4ccccc24)CCN(Cc2ccccc2)C3)cc1	11.9	-9.4	9.8	26.2	94.0*	-4.0
Nc1[nH]c(=O)ncc1F	2.2	-8.9	-0.4	-9.9	57.5*!	-1.0
Cc1cc(N(CCO)CCO)ccc1C(c1ccc(N(CCO)CCO)cc1C)c1ccccc1Cl	6.8	23.4	10.9	101.5*	57.2*	1.0
Cc1ccc(-n2[nH]c(C)c(C=Nc3ccc(S(=O)(=O)Nc4nccs4)cc3)c2=O)cc1C	-8.6	-4.2	9.5	60.7*	35.1	-3.0
CCCC(=O)Nc1ccc2nc(SCC(=O)N3CCCC3)sc2c1	-1.4	7.4	-0.2	8.7	-21.4	0.0
Cc1ccc(S(=O)(=O)N2CCOCC2)cc1C(=O)OCC(=O)NC1CC1	-1.3	-6.4	-7.1	nt	nt	nt
Cc1ccc(NC(=O)CN2C(=O)S/C(=C/c3ccc(O)c([N+](=O)[O-])c3)C2=O)cc1C	nt	nt	nt	72.6*	21.4	-3.0

Screening data (PubChem BioAssay)
